# Test results reported in PubChem BioAssay (NCI).
# This is part of a sample that, as a whole, favours compounds with a hit. Of some 79,000 tested, about 15% had one in any assay. Values without a mark were called inactive. Calls of active or inactive are those of the source. No stated cut-off is given here; in the data, active means growth inhibition above about 70%; inactive means the rest.
# Experiments:
# [1] = NCI Yeast Anticancer Drug Screen. Data for the rad50 strain (AID 155);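 further: 0% = growth of vehicle-only cultures of the same strain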; details: S. cerevisiae rad50 strain growth inhibition, stronger effect = higher value
# Procedure, shortened: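 Inhibition values express reduced yeast growth in compound-treated cultures relative to vehicle-treated controls.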
# [2] = NCI Yeast Anticancer Drug Screen. Data for the mec2-1 strain (AID 157); details: S. cerevisiae mec2-1 strain, stronger effect = higher value
# Procedure, shortened: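 Vehicle-treated cultures served as reference for growth inhibition of compound-exposed mec2-1 yeast.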
# [3] = NCI Yeast Anticancer Drug Screen. Data for the sgs1 mgt1 strain (AID 161);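 further: 0% = growth of cultures given vehicle only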; details: S. cerevisiae sgs1 mgt1 strain, stronger effect = higher value
# Procedure, shortened: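 Mutant yeast exposed to compound; growth scored against vehicle-only wells.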
# [4] = NCI Yeast Anticancer Drug Screen. Data for the cln2 rad14 strain (AID 165);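 further: 0% = growth equal to vehicle treated cultures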; details: S. cerevisiae cln2 rad14 strain, stronger effect = higher value
# Procedure, shortened: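 Each compound was tested on cln2 rad14 yeast. Inhibition of growth was calculated against vehicle-exposed controls.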
# [5] = NCI Yeast Anticancer Drug Screen. Data for the bub3 strain (AID 167); details: S. cerevisiae bub3 mutant strain, stronger effect = higher value
# Procedure, shortened: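 Steps: expose the mutant yeast strain to compound; grow alongside vehicle-treated cultures; measure growth; express inhibition against the vehicle cultures.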
# [6] = NCI Yeast Anticancer Drug Screen. Data for the mlh1 rad18 strain (AID 175); details: S. cerevisiae mlh1 rad18 strain growth inhibition, stronger effect = higher value
# Procedure, shortened: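 Vehicle-treated cultures served as the reference for growth inhibition in a yeast strain carrying DNA damage repair alterations exposed to each compound.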
# [7] = at 5.0 µM (retest, dose inferred, filed as 0.5)
# [8] = at 50.0 µM (retest, dose inferred, filed as 5.0)
Compound,"growth inhibition [1, 7]","growth inhibition [1, 8]",growth inhibition ([1]; at 50.0 µM),"growth inhibition [2, 7]","growth inhibition [2, 8]",growth inhibition ([2]; at 50.0 µM),"growth inhibition [3, 7]","growth inhibition [3, 8]",growth inhibition ([3]; at 50.0 µM),"growth inhibition [4, 7]","growth inhibition [4, 8]",growth inhibition ([4]; at 50.0 µM),"growth inhibition [5, 7]","growth inhibition [5, 8]",growth inhibition ([5]; at 50.0 µM),"growth inhibition [6, 7]","growth inhibition [6, 8]",growth inhibition ([6]; at 50.0 µM)
CC1=C(C)C(=O)C2=C(OCCCO2)C1=O,-9%,-12%,-6.55%,9%,-19%,-21.1%,-2%,11%,-0.8%,-21%,5%,5.35%,-13%,-19%,48.8%,-24%,-19%,10%
O=Nc1c(NO)c2ccccc2c2ccccc12,5%,96% (active),99.1% (active),-2%,91% (active),96.2% (active),-8%,93% (active),97.8% (active),2%,82% (active),85.8% (active),-9%,95% (active),98.2% (active),20%,95% (active),98.2% (active)
CC(C)(C)N1C(=O)C(Cl)(C#N)C1c1ccccc1 (centres undefined),7%,25%,43.5%,-4%,8%,26.6%,-3%,27%,73.5% (active),9%,11%,19.9%,-1%,0%,-6.3%,-11%,26%,72.5% (active)
CCCN1CSC(=S)N(CCC)C1,41%,92% (active),52.5%,48%,92% (active),77% (active),32%,99% (active),80.5% (active),66%,98% (active),32.1%,34%,100% (active),86.2% (active),37%,97% (active),72.8% (active)
C(=N\N=C\c1ccc2c(c1)OCO2)/c1ccc2c(c1)OCO2,2%,4%,3.1%,3%,2%,-4.3%,0%,6%,-3.7%,-32%,-6%,75.9% (active),3%,1%,3.9%,10%,21%,6.45%
Cc1ccc2c(-c3ccccc3)c3ccccc3cc2c1C,6%,3%,46.1%,13%,20%,16.9%,8%,18%,27.6%,-4%,-11%,14.5%,-5%,-16%,37.6%,-3%,2%,53.4%
CC1CCN(c2cc(-c3cc4ccccc4o3)oc(=O)c2C#N)CC1,7%,1%,66.5%,2%,3%,56.7%,3%,0%,68.5%,7%,-1%,33.1%,2%,-1%,39.9%,-5%,3%,74.7% (active)
COC1=Nc2ccccc2/C=C\c2ccccc21,-136%,-77%,78.5% (active),-50%,-57%,82.2% (active),-67%,-53%,67.7%,-49%,-60%,25.2%,-62%,-85%,43.7%,-124%,-118%,69.5%
NC(=O)C1CCCN1C(=O)C1CCCN(Cc2ccc(CN3CCCC(C(=O)N4CCCC4C(N)=O)C3)cc2)C1 (centres undefined),-1%,-5%,91.5% (active),8%,1%,74.2% (active),-10%,-11%,74.4% (active),-13%,11%,74.7% (active),16%,13%,78.8% (active),-10%,-12%,78.3% (active)
CCCCN(CCCC)CCCCCCNc1cc(OC)cc2cccnc12,4%,32%,98.2% (active),1%,14%,98.6% (active),3%,13%,99% (active),5%,39%,98.1% (active),9%,30%,99% (active),-4%,9%,98.7% (active)
O=c1oc(-c2cc([N+](=O)[O-])cc([N+](=O)[O-])c2Cl)nc2ccccc12,29%,50%,75.3% (active),8%,22%,63.5%,13%,47%,83.7% (active),15%,44%,61.5%,15%,58%,82.5% (active),1%,57%,86.8% (active)
NCCC(N)P(=O)(O)O (centres undefined),-166%,-150%,20.6%,-46%,-48%,16.2%,-61%,-60%,-3.9%,-61%,-51%,16.6%,-74%,-71%,13%,-141%,-111%,0.45%
Clc1ccc(-c2csc(NCC3CCCO3)n2)cc1 (centres undefined),46%,60%,66.4%,27%,57%,39%,34%,83% (active),77.2% (active),27%,53%,63.2%,39%,82% (active),73.9% (active),44%,70% (active),62.4%
